Values without a mark were called inactive. Inconclusive results are not listed. Calls of active or inactive are those of the source. Unless noted, calls come from the whole dose curve; as a rule, active = well fitted curve in the direction sought with a large enough effect in the repeat runs; inconclusive = weak or mixed curves; inactive = no such curve, though single readings can be large; an effect the other way counts as inactive or inconclusive.

Assay [1] addresses Thyrotropin-releasing hormone receptor (Homo sapiens) (UniProt P34981). Briefly: qHTS assay to identify small molecule agonists of the thyrotropin-releasing hormone receptor (TRHR) signaling pathway (AID 1346891; calls by dose curve;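 note: HEK293 cells expressing TRHR with calcium dye readout; series mostly up to about 58 µM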). The gist of the method: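 Compounds were tested as agonists at 15 concentrations, in triplicate, on TRHR-Hek293 cells; calcium-sensitive dye fluorescence was recorded for 3 min following addition.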

Assay [2] can be described thus: Human pregnane X receptor (PXR) small molecule agonists, qHTS cell viability counter screen (AID 1346977). Note: nearly all actives have a fitted effect of over 50% in size. The method, boiled down:
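Viability counter screen: CellTiter-Fluor signal in PXR-Luc HepG2 cells, 24hr compound exposure, 37C, 5% CO2.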
In general terms: In qHTS, concentration-response curves come from the screen itself.

Assay [3] can be described thus: Caspase-3/7 induction in HepG2 cells by small molecules, qHTS assay (AID 1346978). Note: nearly all actives have a fitted effect of over 15% in size. The gist of the method:
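Wild-type HepG2 cells (2,000/well) were settled 5 h at 37 C, 5% CO2, then exposed to compounds in DMSO for 17 h. Caspase-3/7 activity was read by luminescence 30 min after adding Caspase-Glo 3/7 reagent at room temperature.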

A short description of assay [4]: Caspase-3/7 induction in CHO-K1 cells by small molecules, qHTS cell viability counter screen (AID 1346979). Note: nearly all actives have a fitted effect of over 35% in size. Note: potency is the fitted concentration of half-maximal effect. The method, boiled down:
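Viability readout by fluorescence (CellTiter-Fluor) on wild-type CHO-K1 cells exposed for 16hr at 37C and 5% CO2 to compounds delivered in DMSO; reagent incubated 1hr before reading.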

A short description of assay [5]: Caspase-3/7 induction in HepG2 cells by small molecules, qHTS cell viability counter screen (AID 1346981). Note: series mostly up to about 92 µM; nearly all actives have a fitted effect of over 30% in size. The gist of the method: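 Fluorescence read-out of live-cell protease activity (CellTiter-Fluor) after 1 hr with reagent. This was measured in the same wells as the caspase-3/7 luminescence, on HepG2 cells exposed to DMSO-dissolved compounds for 16 hr at 37 C.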

In assay [6] the target is Nuclear receptor subfamily 1 group I member 2 (Homo sapiens) (UniProt O75469). The assay can be described thus: Human pregnane X receptor (PXR) small molecule agonists, qHTS assay (AID 1346982). Note: nearly all actives have a fitted effect of over 35% in size. Note: potency is the fitted concentration of half-maximal effect. The gist of the method:
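HepG2 PXR-Luc reporter line, 5% charcoal-stripped FBS; 5 hr pre-incubation, compound (DMSO) 24 hr at 37 C/5% CO2; ONE-Glo 30 min RT; luminescence read-out.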

Assay [7] deals with Cytochrome P450 2C19 (Homo sapiens) (UniProt P33261). The assay can be described thus: Cytochrome P450 Family 2 Subfamily C Member 19 (CYP2C19) small molecule antagonists: luciferase reporter qHTS assay (AID 1671197). Note: nearly all actives have a fitted effect of over 65% in size. Note: potency is the fitted concentration of half-maximal effect. The method, boiled down:
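Inhibition of CYP2C19 was scored from loss of luminescence in a P450-Glo proluciferin substrate assay, NADPH-started and run 1 h at 37C, with ketoconazole as positive control.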
(Reporter assays use an easily measured gene product as a stand-in for the process of interest.)

Assay [8] has as its target Cytochrome P450 2C9 (Homo sapiens) (UniProt P11712). The assay can be described thus: Cytochrome P450 Family 2 Subfamily C Member 9 (CYP2C9) small molecule antagonists: luciferase reporter qHTS assay (AID 1671198). Note: nearly all actives have a fitted effect of over 50% in size. Note: potency is the fitted concentration of half-maximal effect. The gist of the method: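 CYP2C9 activity was measured with a P450-Glo proluciferin substrate. Enzyme–substrate mix was held with compound for 10 min at room temperature, then NADPH regeneration solution was added for 1 h at 37C. Luciferin product was read as luminescence.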

Assay [9] addresses Voltage-gated inwardly rectifying potassium channel KCNH2 (Homo sapiens) (UniProt Q12809). Briefly: Human Ether-a-go-go-Related Gene (hERG) channel small molecule antagonists: fluorescence cell-based qHTS assay (AID 1671200). Note: nearly all actives have a fitted effect of over 50% in size. Note: potency is the fitted concentration of half-maximal effect. The gist of the method:
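Thallium served as the potassium surrogate; its influx into dye-loaded U2OS cells carrying the channel was measured by fluorescence over 2 min.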
A general note: The hERG channel carries a current that helps repolarise heart muscle cells.

Assay [10] deals with Cytochrome P450 3A4 (Homo sapiens) (UniProt P08684). Briefly: Cytochrome P450 Family 3 Subfamily A Member 4 (CYP3A4) small molecule antagonists: luciferase reporter qHTS assay (AID 1671201). Note: series mostly up to about 120 µM; nearly all actives have a fitted effect of over 50% in size. The method, boiled down:
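Relative luminescence units after 20 min with luciferin detection reagent served as read-out. Beforehand, CYP3A4 turned over a proluciferin substrate for 1 h at room temperature with NADPH regeneration, following 10 min compound preincubation.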

Assay [11] in a line: Caspase-3/7 induction in CHO-K1 cells by small molecules, qHTS assay (AID 1346980). Note: nearly all actives have a fitted effect of over 15% in size. The method, boiled down: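 Wild-type cells were seeded at 1,500 per well and settled 5 hr at 37 C, 5% CO2, then exposed to DMSO-dissolved compounds for 17 hr. Caspase-Glo 3/7 reagent was added, and luminescence was read after 30min at room temperature.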
Assay [12] concerns the target Cytochrome P450 2D6 (Homo sapiens) (UniProt P10635). Briefly: Cytochrome P450 Family 2 Subfamily D Member 6 (CYP2D6) small molecule antagonists: luciferase reporter qHTS assay (AID 1671196). Note: nearly all actives have a fitted effect of over 50% in size. Note: potency is the fitted concentration of half-maximal effect. The method, boiled down:
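Luminogenic proluciferin substrate, CYP2D6 enzyme; 10 min RT preincubation with compound, NADPH regeneration system added, 1 h RT. Stop/detection reagent, 20 min RT, luminescence read (RLU). Signal proportional to CYP activity.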

Assay [13] has as its target Cytochrome P450 1A2 (Homo sapiens) (UniProt P05177). The assay can be described thus: Cytochrome P450 Family 1 Subfamily A Member 2 (CYP1A2) small molecule antagonists: luciferase reporter qHTS assay (AID 1671199). Note: nearly all actives have a fitted effect of over 50% in size. Note: potency is the fitted concentration of half-maximal effect. The method, boiled down:
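Luminescence readout (relative luminescence units) after luciferin detection reagent, 20 min RT. Preceded by 1 h room-temperature CYP1A2 reaction with NADPH regeneration solution following 10 min compound preincubation with enzyme and proluciferin substrate. Furafylline positive control.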

Assay [14] deals with Nuclear receptor subfamily 1 group I member 2 (Homo sapiens) (UniProt O75469). The assay can be described thus: CYP3A4 induction through human pregnane X receptor (PXR) by small molecules, qHTS assay (AID 1346984). Note: nearly all actives have a fitted effect of over 40% in size. The gist of the method:
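HepG2-derived DPX-2 line carrying PXR plus a CYP3A4-promoter luciferase reporter; cells plated 5 hr, compound-exposed 24 hr at 37C. CYP3A4 activity probed with 3uM (final) Luciferin-IPA for 3hr, then luciferase read after One-Glo.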

Sequence of Cytochrome P450 2D6 (Homo sapiens) (P10635 whole entry, looked up): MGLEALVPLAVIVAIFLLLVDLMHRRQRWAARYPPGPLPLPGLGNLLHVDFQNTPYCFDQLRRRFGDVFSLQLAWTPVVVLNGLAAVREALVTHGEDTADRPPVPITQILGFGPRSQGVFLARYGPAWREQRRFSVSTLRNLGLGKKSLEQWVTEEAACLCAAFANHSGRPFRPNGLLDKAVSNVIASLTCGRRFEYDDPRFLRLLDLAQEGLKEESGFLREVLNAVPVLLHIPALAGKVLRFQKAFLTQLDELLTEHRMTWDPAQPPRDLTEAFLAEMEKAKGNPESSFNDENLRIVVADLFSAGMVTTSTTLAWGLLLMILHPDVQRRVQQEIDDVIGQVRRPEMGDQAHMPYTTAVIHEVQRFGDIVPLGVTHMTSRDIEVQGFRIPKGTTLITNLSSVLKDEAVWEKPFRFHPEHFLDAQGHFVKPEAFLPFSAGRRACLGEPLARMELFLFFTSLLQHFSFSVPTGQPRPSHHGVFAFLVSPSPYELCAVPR
Sequence of Thyrotropin-releasing hormone receptor (Homo sapiens) (P34981 whole entry, looked up): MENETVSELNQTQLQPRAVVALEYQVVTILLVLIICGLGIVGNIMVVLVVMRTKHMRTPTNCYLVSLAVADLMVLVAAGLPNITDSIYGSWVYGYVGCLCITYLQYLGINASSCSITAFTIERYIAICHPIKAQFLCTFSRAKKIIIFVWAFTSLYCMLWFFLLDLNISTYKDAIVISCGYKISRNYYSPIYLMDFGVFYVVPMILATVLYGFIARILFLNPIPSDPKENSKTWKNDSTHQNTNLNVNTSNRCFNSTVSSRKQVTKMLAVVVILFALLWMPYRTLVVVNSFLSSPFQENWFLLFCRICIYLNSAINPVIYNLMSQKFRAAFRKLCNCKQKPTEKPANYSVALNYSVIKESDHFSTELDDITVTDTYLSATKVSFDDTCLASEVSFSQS
Sequence of Cytochrome P450 2C9 (Homo sapiens) (P11712 whole entry, looked up): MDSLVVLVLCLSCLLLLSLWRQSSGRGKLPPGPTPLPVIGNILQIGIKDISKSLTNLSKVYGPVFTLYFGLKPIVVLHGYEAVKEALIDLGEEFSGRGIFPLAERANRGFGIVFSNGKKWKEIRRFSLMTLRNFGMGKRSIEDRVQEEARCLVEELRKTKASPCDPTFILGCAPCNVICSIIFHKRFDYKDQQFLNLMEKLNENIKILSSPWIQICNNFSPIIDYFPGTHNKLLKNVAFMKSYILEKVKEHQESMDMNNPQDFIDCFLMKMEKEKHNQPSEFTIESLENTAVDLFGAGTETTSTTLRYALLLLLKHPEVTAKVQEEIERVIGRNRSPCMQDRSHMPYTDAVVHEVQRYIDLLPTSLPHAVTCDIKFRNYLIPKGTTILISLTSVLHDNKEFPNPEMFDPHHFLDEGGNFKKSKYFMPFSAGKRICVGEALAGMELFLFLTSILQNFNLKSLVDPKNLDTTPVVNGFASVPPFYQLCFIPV
Sequence of Cytochrome P450 3A4 (Homo sapiens) (P08684 whole entry, looked up): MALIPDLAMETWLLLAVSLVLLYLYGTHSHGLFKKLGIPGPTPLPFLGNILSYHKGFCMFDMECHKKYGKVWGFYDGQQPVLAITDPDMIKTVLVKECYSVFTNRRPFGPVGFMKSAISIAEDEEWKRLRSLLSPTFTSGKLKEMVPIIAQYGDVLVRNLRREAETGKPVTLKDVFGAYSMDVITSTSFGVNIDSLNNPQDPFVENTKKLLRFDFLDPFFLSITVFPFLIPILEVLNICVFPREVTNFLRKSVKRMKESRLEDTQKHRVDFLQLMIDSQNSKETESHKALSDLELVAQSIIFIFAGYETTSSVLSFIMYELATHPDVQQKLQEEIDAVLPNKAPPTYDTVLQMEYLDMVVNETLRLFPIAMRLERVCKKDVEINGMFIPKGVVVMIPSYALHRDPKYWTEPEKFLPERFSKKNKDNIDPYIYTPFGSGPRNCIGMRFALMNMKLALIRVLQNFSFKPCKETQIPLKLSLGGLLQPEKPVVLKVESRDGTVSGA
Sequence of Cytochrome P450 1A2 (Homo sapiens) (P05177 whole entry, looked up): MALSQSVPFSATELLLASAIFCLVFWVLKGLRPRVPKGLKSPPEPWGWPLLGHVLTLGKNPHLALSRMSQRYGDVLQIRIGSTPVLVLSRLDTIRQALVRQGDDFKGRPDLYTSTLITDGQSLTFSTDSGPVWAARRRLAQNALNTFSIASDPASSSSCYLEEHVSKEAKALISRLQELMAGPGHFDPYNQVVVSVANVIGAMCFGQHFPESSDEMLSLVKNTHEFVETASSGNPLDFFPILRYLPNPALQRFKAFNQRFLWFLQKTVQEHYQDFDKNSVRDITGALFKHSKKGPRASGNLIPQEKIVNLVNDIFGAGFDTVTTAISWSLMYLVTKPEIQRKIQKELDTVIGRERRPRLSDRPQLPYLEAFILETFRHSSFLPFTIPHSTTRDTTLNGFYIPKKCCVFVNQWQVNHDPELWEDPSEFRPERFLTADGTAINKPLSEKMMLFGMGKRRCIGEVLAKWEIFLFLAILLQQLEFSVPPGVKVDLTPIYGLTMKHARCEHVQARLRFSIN
Sequence of Voltage-gated inwardly rectifying potassium channel KCNH2 (Homo sapiens) (Q12809 whole entry, looked up): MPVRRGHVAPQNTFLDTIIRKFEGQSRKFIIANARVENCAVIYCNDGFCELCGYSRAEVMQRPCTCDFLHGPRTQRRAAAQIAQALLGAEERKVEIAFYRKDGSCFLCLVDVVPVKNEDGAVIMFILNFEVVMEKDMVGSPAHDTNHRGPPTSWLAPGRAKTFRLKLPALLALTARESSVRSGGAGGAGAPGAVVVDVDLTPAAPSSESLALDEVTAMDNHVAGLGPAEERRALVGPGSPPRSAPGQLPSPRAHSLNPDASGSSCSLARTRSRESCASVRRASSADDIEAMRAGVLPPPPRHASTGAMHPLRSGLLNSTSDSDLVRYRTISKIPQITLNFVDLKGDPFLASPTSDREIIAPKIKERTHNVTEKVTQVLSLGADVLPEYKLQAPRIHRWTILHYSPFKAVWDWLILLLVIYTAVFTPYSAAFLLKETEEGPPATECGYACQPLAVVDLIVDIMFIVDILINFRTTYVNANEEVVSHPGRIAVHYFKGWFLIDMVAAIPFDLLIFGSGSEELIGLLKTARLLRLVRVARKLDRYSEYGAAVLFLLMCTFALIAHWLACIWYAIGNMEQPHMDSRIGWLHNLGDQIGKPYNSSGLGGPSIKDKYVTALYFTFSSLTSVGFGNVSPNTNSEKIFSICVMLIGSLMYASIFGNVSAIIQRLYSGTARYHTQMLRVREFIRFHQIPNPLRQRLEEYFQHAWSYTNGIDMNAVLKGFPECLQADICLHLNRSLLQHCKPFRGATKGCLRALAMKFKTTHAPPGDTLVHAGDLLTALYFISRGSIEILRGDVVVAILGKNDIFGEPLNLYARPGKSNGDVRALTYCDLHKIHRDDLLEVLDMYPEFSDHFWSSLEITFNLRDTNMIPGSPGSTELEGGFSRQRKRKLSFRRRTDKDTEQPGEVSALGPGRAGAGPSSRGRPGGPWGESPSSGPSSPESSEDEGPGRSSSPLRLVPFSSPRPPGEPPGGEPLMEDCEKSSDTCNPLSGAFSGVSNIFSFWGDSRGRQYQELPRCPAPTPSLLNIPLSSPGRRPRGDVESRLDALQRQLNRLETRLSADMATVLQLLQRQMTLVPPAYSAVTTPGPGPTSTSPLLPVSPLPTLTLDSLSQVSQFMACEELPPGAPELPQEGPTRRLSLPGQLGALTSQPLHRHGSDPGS
Sequence of Nuclear receptor subfamily 1 group I member 2 (Homo sapiens) (O75469 whole entry, looked up): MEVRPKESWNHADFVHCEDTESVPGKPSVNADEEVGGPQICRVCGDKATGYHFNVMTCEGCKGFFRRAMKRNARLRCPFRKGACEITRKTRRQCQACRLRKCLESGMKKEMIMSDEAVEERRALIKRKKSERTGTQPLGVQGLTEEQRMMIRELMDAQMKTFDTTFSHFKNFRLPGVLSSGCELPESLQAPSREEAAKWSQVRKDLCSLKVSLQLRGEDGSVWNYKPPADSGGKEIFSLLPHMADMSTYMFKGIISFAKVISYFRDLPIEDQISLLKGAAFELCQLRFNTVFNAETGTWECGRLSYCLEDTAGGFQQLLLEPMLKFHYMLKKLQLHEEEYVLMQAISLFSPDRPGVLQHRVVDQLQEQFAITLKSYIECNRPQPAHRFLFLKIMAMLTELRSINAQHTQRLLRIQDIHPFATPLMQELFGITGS
Sequence of Cytochrome P450 2C19 (Homo sapiens) (P33261 whole entry, looked up): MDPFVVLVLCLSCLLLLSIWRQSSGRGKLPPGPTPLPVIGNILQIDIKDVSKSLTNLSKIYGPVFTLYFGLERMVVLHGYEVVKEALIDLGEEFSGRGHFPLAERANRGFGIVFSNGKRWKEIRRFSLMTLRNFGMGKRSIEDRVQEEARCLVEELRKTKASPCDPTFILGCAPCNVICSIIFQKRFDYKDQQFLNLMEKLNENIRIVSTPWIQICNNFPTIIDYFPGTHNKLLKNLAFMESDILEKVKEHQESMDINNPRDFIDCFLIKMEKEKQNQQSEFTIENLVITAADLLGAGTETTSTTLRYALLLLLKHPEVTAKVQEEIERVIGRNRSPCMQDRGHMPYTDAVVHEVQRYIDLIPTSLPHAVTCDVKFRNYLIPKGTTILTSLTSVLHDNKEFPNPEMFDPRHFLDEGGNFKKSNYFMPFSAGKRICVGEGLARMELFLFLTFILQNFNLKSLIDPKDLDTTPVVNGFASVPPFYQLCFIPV

As for `c1cnc2c(n1)CCCC2`, the Potency entry in [1], in [2], in [3], in assay [4], in assay [5] and in assay [6] was “inactive” in each case. For the same compound, the Potency result in [7], in [8], in assay [9] and in [10] was “inactive” in each case.
As to `CCCCC(CC)CNCC(CC)CCCC` (stereo not drawn), the Potency entry in assay [1], in assay [2], in [3], in [4], in [6] and in assay [9] was “inactive” in each case. In assay [10], the Potency entry is “inactive”. The result in assay [11] was inactive. The figures for the Potency in assay [12] and in assay [7] were 0.199 µM (active) and 35.3 µM (active), respectively.
With `C=CC(=C)CCCC(C)(C)OC(C)=O`, the Potency result in assay [1], in assay [2], in [3], in assay [4], in assay [6] and in assay [7] was “inactive” throughout. Also, the Potency entry in assay [8], in [9] and in assay [10] was “inactive” each time. For the same compound, in [11], the compound was called inactive.
For `Brc1cc(-c2ccc(Br)c(Br)c2Br)cc(Br)c1Br`, the Potency result in assay [1], in assay [2], in [3], in [5], in [12] and in assay [8] was “inactive” each time. Moreover, the Potency entry in [9] and in assay [10] was “inactive” each time. The call in assay [11] was inactive. In addition, the Potency in assay [6] was 30.2 µM (active); in assay [7], 39.3 µM (active).
In the case of `CCOC(=O)C(C)Oc1ccc(Oc2nc3ccc(Cl)cc3o2)cc1` (stereo not drawn), the Potency result in [1], in assay [2], in assay [3], in assay [4], in [5] and in assay [10] was “inactive” throughout. Further, the compound was classed as inactive in assay [11]. For the same compound, the Potency was 39.9 µM (active) in [8] and 34.7 µM (active) in assay [9].
On to `C=CCOC(=O)/C=C\C(=O)OCC=C`, for which the Potency result in assay [1], in [2], in assay [3], in assay [4], in assay [5] and in assay [9] was “inactive” each time. In assay [13], the Potency is 28.8 µM (active).
On to `Cc1cc(O)c2c(O)c3c(O)cccc3cc2c1`, for which the Potency result in assay [1], in assay [2], in assay [3], in assay [5], in assay [12] and in assay [9] was “inactive” in each case. Further, the call in assay [11] was inactive. Moreover, the Potency in assay [6] was 11.9 µM (active); in assay [7], 4.36 µM (active); in assay [8], 4.9 µM (active).
In the case of `CN(C)C(=O)Nc1ccc(Oc2ccc(Cl)cc2)cc1`, the Potency result in assay [1], in [2], in assay [3] and in assay [9] was “inactive” throughout. The results for the Potency in [4], in [6] and in [13] were 54.5 µM (active), 10.9 µM (active) and 12.6 µM (active), respectively.
For the compound `C=CC(=O)NCOCC(C)C`, the Potency entry in [1], in assay [2], in assay [3], in assay [4], in assay [6] and in assay [7] was “inactive” throughout. Moreover, the Potency entry in assay [8] and in assay [9] was “inactive” each time. Besides, the compound was called inactive in [11].
For the compound `CC(C)(CCl)c1ccccc1`, the Potency entry in assay [1], in [2], in assay [3], in [4], in assay [5] and in [6] was “inactive” each time. Further, the Potency result in assay [12], in [7], in assay [8], in [13], in [9] and in assay [10] was “inactive” throughout.
For the compound `CC(C)(O)c1ccccc1CC[C@@H](SCC1(CC(=O)O)CC1)c1cccc(/C=C/c2ccc3ccc(Cl)cc3n2)c1`, the Potency result in assay [1], in assay [2], in [3], in assay [5], in assay [6] and in assay [14] was “inactive” each time. Further, the Potency entry in assay [12], in assay [7], in assay [8], in [13], in assay [9] and in assay [10] was “inactive” throughout. In assay [11], the outcome was inactive.

For the origin of these results see PubChem BioAssay (Tox21).
